Screening data from PubChem.
YjeE inh: displaces an ADP probe from E. coli YjeE (TsaE). purified YjeE enzyme, qHTS inhibition assay. Potency, µM. 71,000 tested, 0.05% active. AID 605
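Fluorescence polarization of a BODIPY Texas Red–ADP probe (2 uM) bound to purified YjeE (10 uM) was read after 15 min room-temperature incubation with compounds. Loss of polarization marks inhibitors; ADP serves as titrated control.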
ERK AVP inh: inhibitors of vasopressin-stimulated ERK signaling pathway. HEK293-V1b, vasopressin-stimulated pERK AlphaScreen. 72,000 tested, 0.99% active. Potency, µM (top dose mostly 57.5 µM), hits mostly inhibitors; further: nearly all actives have a fitted effect of over 55% in size
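HEK293 cells stably expressing V1b receptor, preincubated 30 min at 37 °C with compound, then stimulated 5 min with 25 nM vasopressin. Phospho-ERK by AlphaScreen SureFire after 5 h RT; normalized to DMSO and vasopressin; AC50 by Hill fit.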
BRCT inh green: BRCA1 BRCT-phosphoprotein interaction inhibition | Potency, µM (highest dose often 76.9 µM), most hits filed as inhibitors | 75,000 tested, 0.05% active | BRCA1 BRCT-phosphopeptide binding, green fluorescence polarization | P38398
Target sequence (P38398 whole entry, looked up): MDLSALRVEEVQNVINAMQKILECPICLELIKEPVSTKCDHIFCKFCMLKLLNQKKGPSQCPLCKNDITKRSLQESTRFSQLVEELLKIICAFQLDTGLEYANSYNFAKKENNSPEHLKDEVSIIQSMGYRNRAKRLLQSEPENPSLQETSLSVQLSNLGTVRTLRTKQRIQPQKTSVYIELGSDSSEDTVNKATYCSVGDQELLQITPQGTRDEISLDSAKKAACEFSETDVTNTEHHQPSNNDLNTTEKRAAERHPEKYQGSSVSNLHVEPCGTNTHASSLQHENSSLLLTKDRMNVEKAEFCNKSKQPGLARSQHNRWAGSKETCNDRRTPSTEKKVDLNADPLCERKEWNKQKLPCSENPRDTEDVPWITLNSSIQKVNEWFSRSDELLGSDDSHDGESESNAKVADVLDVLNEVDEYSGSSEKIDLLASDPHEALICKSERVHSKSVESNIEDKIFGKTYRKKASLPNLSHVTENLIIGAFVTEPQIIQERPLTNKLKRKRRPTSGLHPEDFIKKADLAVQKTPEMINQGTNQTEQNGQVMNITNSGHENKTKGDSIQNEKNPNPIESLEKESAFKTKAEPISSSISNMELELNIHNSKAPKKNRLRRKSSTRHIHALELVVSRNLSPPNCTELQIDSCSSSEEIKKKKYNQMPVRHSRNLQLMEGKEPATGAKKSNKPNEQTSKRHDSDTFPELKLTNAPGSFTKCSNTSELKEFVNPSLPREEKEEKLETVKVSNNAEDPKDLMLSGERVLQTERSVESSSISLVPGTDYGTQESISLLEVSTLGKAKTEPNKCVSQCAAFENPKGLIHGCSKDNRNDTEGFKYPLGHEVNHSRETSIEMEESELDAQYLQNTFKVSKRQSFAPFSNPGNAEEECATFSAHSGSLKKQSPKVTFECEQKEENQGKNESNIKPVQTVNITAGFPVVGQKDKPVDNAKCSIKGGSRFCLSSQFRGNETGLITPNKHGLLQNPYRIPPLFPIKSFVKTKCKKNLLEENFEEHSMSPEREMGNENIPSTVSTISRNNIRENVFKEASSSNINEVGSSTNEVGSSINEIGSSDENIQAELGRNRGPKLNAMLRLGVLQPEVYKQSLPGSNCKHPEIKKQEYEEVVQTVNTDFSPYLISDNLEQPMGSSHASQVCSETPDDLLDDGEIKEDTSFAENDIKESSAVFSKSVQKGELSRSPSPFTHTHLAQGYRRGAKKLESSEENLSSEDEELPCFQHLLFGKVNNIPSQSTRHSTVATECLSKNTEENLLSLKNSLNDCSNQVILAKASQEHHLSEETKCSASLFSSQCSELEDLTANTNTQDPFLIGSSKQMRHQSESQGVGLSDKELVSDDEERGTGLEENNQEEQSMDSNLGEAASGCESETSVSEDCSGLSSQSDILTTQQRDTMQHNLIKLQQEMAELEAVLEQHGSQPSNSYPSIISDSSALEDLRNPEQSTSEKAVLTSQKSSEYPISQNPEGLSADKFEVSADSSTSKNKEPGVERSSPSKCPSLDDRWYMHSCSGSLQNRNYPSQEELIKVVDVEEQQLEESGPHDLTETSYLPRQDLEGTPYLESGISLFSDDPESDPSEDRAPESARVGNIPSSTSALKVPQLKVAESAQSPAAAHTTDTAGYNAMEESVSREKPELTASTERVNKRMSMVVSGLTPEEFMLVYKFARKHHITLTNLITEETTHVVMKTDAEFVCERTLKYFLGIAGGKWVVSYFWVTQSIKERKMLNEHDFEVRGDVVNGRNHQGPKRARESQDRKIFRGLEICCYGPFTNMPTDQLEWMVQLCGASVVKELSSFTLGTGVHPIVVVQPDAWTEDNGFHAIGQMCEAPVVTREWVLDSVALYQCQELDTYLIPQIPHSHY
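Fluorescence polarization: His-tagged BRCT (~35 kDa BRCA1 C-terminus, 250 nM) bound to 100 nM fluorescein-labeled phosphorylated 10-aa BACH1 peptide, pH 7.3 phosphate buffer with DTT and Tween 20. Compounds incubated 12 min at room temperature; inhibition read as lowered polarization.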
BRCT PPI red: disrupts BRCA1 BRCT binding to phosphoprotein, red fluorophore readout; 75,000 tested, 0.03% active; Potency, µM (top dose mostly 76.9 µM), most hits filed as inhibitors; P38398; BRCT-phosphopeptide binding, red fluorescence polarization
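Fluorescence polarization: 100 nM His-tagged BRCA1 BRCT with 100 nM TAMRA-labelled phospho-BACH1 decapeptide, phosphate buffer pH 7.3 with 150 mM NaCl, DTT, 0.01% Tween 20; 12 min RT. Binding inhibition seen as FP decrease.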
15-hLO inh: blocks human 15-lipoxygenase activity; P16050; purified 15hLO-1, xylenol orange hydroperoxide absorbance; Potency, µM (doses to about 57.1 µM), usual class: inhibitors; 74,000 tested, 1.4% active; AID 887; further: nearly all actives have a fitted effect of over 55% in size
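40 nM 15hLO-1 + cpd, 15 min RT; start w/ 50 uM AA (final), 6 min RT; stop/detect w/ 200 uM XO + 300 uM Fe(II) in 50 mM H2SO4, 30 min; A573/A405. Buffer 25 mM Hepes pH 7.5, 0.01% Triton X-100. No-enzyme wells as negative control.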
DNA Pol III inh: inhibitors of bacterial DNA polymerase III holoenzyme; reconstituted DNA polymerase III holoenzyme replication, biochemical; 71,000 tested, 0.25% active; Potency, µM (series often up to 57.1 µM)
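Reconstituted *E. coli* holoenzyme (0.35 nM Pol III, 1 nM beta, 154 nM SSB, 2 nM primase) was preincubated with compound for 15 min at RT. Synthesis on 1.4 nM ssM13Gori ran 35 min, then was stopped with PicoGreen/EDTA and read as dsDNA fluorescence.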
Hits are given with their value; ! = not confirmed by another sample; [ ] = remark or other dose. Only some compounds are listed: those with a hit (about 2.4% of all), similar ones and a draw of the others. The call rests on the fitted dose curve; in most records, active means well fitted curve in the direction sought with a large enough effect; inconclusive means small, poorly fitted or top-dose-only effect, or another doubt; inactive means no such curve, though single readings can be large; an effect the other way counts as inactive or inconclusive.

Screening COc1ccc(-c2cc(=O)c3ccccc3o2)cc1 returned ERK AVP inh inactive, BRCT inh green inactive, BRCT PPI red inactive and 15-hLO inh inactive.
CCNC(=O)[C@@H]1O[C@@H](n2cnc3c(NCc4ccccc4)ncnc32)[C@@H](O)[C@H]1O was read as YjeE inh inactive and DNA Pol III inh inactive.
COc1ccc(CCC(=O)c2c(O)cc(O[C@@H]3O[C@H](CO)[C@@H](O)[C@H](O)[C@H]3O[C@@H]3O[C@@H](C)[C@H](O)[C@@H](O)[C@H]3O)cc2O)cc1O was read as YjeE inh inactive, ERK AVP inh inactive, BRCT inh green inactive, BRCT PPI red inactive, 15-hLO inh inactive and DNA Pol III inh inactive.
For Cc1ccc(O)c(-c2cc(C(=O)Nc3ccc(S(=O)(=O)N4CC(C)OC(C)C4)cc3)[nH]n2)c1 (centres undefined) the results were YjeE inh inactive, ERK AVP inh inconclusive, BRCT inh green inactive, BRCT PPI red inactive, 15-hLO inh inconclusive and DNA Pol III inh inactive.
O=C(Nc1nc(-c2ccco2)cs1)c1ccccc1 was read as YjeE inh inactive, ERK AVP inh inactive, BRCT inh green inactive, BRCT PPI red inactive, 15-hLO inh 16µM and DNA Pol III inh inactive.
Screening C=C[C@@]1(C)CC(=O)[C@@]2(O)[C@@]3(C)[C@@H](O)CCC(C)(C)[C@@H]3[C@H](O)[C@H](OC(C)=O)[C@@]2(C)O1 returned YjeE inh inactive, ERK AVP inh 1.3µM, BRCT inh green inactive, BRCT PPI red inactive, 15-hLO inh inactive and DNA Pol III inh inactive.
Screening O=c1[nH]cc(CS(=O)(=O)Cc2c[nH]c(=O)[nH]c2=O)c(=O)[nH]1 returned YjeE inh inactive, ERK AVP inh inactive[11.5 µM], BRCT inh green inactive[15.4 µM], BRCT PPI red inactive[15.4 µM], 15-hLO inh inactive[11.4 µM] and DNA Pol III inh inactive[11.4 µM].
CCC(C)C1NC(=O)C(CCNCS(=O)(=O)O)NC(=O)C(NC(=O)C(CCNCS(=O)(=O)O)NC(=O)C(NC(=O)C(CCNCS(=O)(=O)O)NC(=O)CCCCC(C)C)C(C)O)CCNC(=O)C(C(C)O)NC(=O)C(CCNCS(=O)(=O)O)NC(=O)C(CCNCS(=O)(=O)O)NC(=O)C(C(C)CC)NC1=O (centres undefined) was read as ERK AVP inh inactive, BRCT inh green inactive[3.08 µM], BRCT PPI red inactive and 15-hLO inh 3.2µM.
Screening Oc1ccc(N2CCN(C(c3cccnc3)c3nnnn3Cc3ccccc3)CC2)cc1 (centres undefined) returned YjeE inh inactive, ERK AVP inh inactive, BRCT inh green inactive, BRCT PPI red inactive, 15-hLO inh 12.6µM and DNA Pol III inh inactive.
O=C(NCc1ccc2c(c1)OCO2)c1ccc(-c2ccc(Cl)cc2)o1 was read as YjeE inh inactive, ERK AVP inh 32µM, BRCT inh green inactive, BRCT PPI red inactive, 15-hLO inh inactive and DNA Pol III inh inactive.
CC1=CC(C)(C)N2C(=O)C3(SCC(=O)N3c3ccc(O)cc3)c3cc(C)cc1c32 (centres undefined) was read as YjeE inh inactive, ERK AVP inh inconclusive, BRCT inh green inactive, BRCT PPI red inactive, 15-hLO inh inactive and DNA Pol III inh inactive.
CCCCCc1cc(O)c2c(C)cc(=O)oc2c1 was read as YjeE inh inactive, ERK AVP inh inactive, BRCT inh green inactive, BRCT PPI red inactive, 15-hLO inh inactive[11.4 µM] and DNA Pol III inh inactive[11.4 µM].
Screening O=c1cnc2cnc(OCc3ccccc3)nc2n1Cc1ccc(F)cc1 returned YjeE inh inactive, ERK AVP inh inactive, BRCT inh green inactive, BRCT PPI red inactive, 15-hLO inh inactive and DNA Pol III inh inactive.
`COc1cc(OC)c2c(=O)c(-c3ccc4c(c3)OCO4)coc2c1` gave ERK AVP inh inactive, BRCT inh green inactive, BRCT PPI red inactive and 15-hLO inh inactive.
For CCOC(=O)c1c(N)sc(C(N)=O)c1C the results were YjeE inh inactive, ERK AVP inh 13µM, BRCT inh green inactive, BRCT PPI red inactive, 15-hLO inh inconclusive and DNA Pol III inh inactive.
`N=C(N)SCc1cc(Cl)cc(Cl)c1O` gave YjeE inh inactive, ERK AVP inh inactive[11.5 µM], BRCT inh green inactive[15.4 µM], BRCT PPI red inactive[15.4 µM], 15-hLO inh inactive[11.4 µM] and DNA Pol III inh inactive[11.4 µM].
`Cc1noc(C)c1-c1nccc(NCc2ccccc2)n1` gave YjeE inh inactive, ERK AVP inh inactive, BRCT inh green inactive, BRCT PPI red inactive, 15-hLO inh 16µM and DNA Pol III inh inactive.
For CN(C)c1ccc2c(c1)OC(N)=C(C#N)C2c1cccc(F)c1 (centres undefined) the results were YjeE inh inactive, ERK AVP inh inconclusive, BRCT inh green inactive, BRCT PPI red inactive, 15-hLO inh 13µM and DNA Pol III inh inactive.
`O=C(CCc1ccc(O)cc1)c1c(O)cc(O)cc1O[C@@H]1O[C@@H](CO)[C@@H](O)[C@@H](O)[C@H]1O` gave YjeE inh inactive and DNA Pol III inh inactive.
For COc1ccc(C(=O)Nc2ccc(-c3ccc(C)o3)cc2)cc1S(=O)(=O)N1CCOCC1 the results were YjeE inh inactive, ERK AVP inh 2µM, BRCT inh green inactive, BRCT PPI red inactive, 15-hLO inh inactive and DNA Pol III inh inactive.
CCOc1ccc(-c2nc(CSCC(=O)N3CCN(c4cccc(OC)c4)CC3)c(C)o2)cc1 was read as YjeE inh inactive, ERK AVP inh 12.6µM, BRCT inh green inactive, BRCT PPI red inactive, 15-hLO inh inactive and DNA Pol III inh inactive.
For O=c1c(O)c(-c2ccc(O)cc2)oc2cc(O)ccc12 the results were YjeE inh inactive, ERK AVP inh inconclusive, BRCT inh green inactive, BRCT PPI red inactive, 15-hLO inh inactive and DNA Pol III inh inactive.
O=C1c2cc([N+](=O)[O-])ccc2-c2ccc3c4ccc5c6c(ccc(c7ccc1c2c73)c64)C(=O)c1cc([N+](=O)[O-])ccc1-5 was read as YjeE inh inactive, ERK AVP inh inactive[11.5 µM], BRCT inh green inactive[15.4 µM], BRCT PPI red inactive[15.4 µM], 15-hLO inh inactive[11.4 µM] and DNA Pol III inh 4µM.
Screening CCCS(=O)(=O)c1c(S(=O)(=O)CCC)c2c(N)cccn2c1C(=O)c1ccc(F)cc1 returned YjeE inh inactive, ERK AVP inh inconclusive, BRCT inh green inactive, BRCT PPI red inactive, 15-hLO inh 10µM and DNA Pol III inh inactive.
Cc1ccc(C2Nc3ccccc3C(=O)N2Cc2ccco2)cc1 (centres undefined) was read as YjeE inh inactive, ERK AVP inh inconclusive, BRCT inh green inactive, BRCT PPI red inactive, 15-hLO inh inconclusive and DNA Pol III inh inactive.
`COc1ccc(-c2cc(-c3cc(F)ccc3O)[nH]n2)cc1OC` gave YjeE inh inactive, ERK AVP inh 32µM, BRCT inh green inactive, BRCT PPI red inactive, 15-hLO inh inconclusive and DNA Pol III inh inactive.
`COc1ccc(OC)c2c(=S)c3ccccc3[nH]c12` gave YjeE inh inactive, ERK AVP inh inconclusive, BRCT inh green inactive, BRCT PPI red inactive, 15-hLO inh 10µM and DNA Pol III inh inactive.
`Cc1ccc2[nH]c3nc(SCCN4CCOCC4)nnc3c2c1` gave YjeE inh inactive, ERK AVP inh inactive, BRCT inh green inactive, BRCT PPI red inactive, 15-hLO inh 2.5µM and DNA Pol III inh inactive.
